Compounds without any hit were thinned out: in the full panel of roughly 83,000, 20% have a hit.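 In brief: 96-well plates, 48 h treatment, single concentration, percent growth endpoint.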 Values without a mark were called inactive. Activity calls are given as the source filed them. Rule for the calls: active = growth percent below 10; inactive = the rest.

Experiment in all cases: NCI-60 one-dose screen, 48 h (100 = growth as untreated, 0 = no growth, -100 = all killed)
Assay [1] deals with NCI-H23 lung. The settings on record: 10 µM unless noted.
The subject of assay [2] is NCI-H322M lung. Conditions: 10 µM unless noted.
Assay [3] has as its system HOP-62 NSCLC. The settings on record: 10 µM unless noted.
For assay [4], the system named is NCI-H460 lung. Conditions: 10 µM unless noted.
Assay [5] has as its system NCI-H522 lung. The settings on record: 10 µM.
Assay [6] deals with A549/ATCC NSCLC. The settings on record: 10 µM unless noted.
Assay [7] has as its system 786-0 renal. Conditions: 10 µM unless noted.
In assay [8] the test system is COLO 205 colon. The settings on record: 10 µM unless noted.
Assay [9] concerns HOP-92 NSCLC. Conditions: 10 µM unless noted.

With `COc1cc(/C=C2\C(=O)Nc3ccccc32)cc(OC)c1O`, the growth was 66.4% in [1]; 96% in assay [2]; 64.4% in assay [3]; 40.1% in [4]; 8.78% (active) in assay [5]; 67.9% in assay [6]. Moreover, the growth in assay [7] was 83.2%; in assay [8], 112%.

For `COc1ccccc1/C=C/C(=O)/C=C/c1ccccc1O`, the growth is -11.3% (active) in assay [1]; 24.9% in assay [2]; 62% in assay [3]; -58.2% (active) in [4]; 30.1% in [5]; 6.86% (active) in assay [6]. Further, the growth in assay [7] was -44% (active); in [8], -48.6% (active).

Regarding `COc1cccc(C2CC(=O)Nc3cc4c(cc32)OCO4)c1OC` (stereo unspecified), the growth in assay [1] was 92.3%; in [2], 88.3%; in assay [3], 98.2%; in assay [4], 102%; in assay [5], 87.4%; in assay [6], 89.8%. Besides, the results for the growth in assay [7] and in assay [8] were 114% and 107%, respectively.

As to `COc1cc(CNCCN2C(=O)c3ccc4c5c(ccc(c35)C2=O)C(=O)N(CCNCc2cc(OC)c(OC)c(OC)c2)C4=O)cc(OC)c1OC`, the growth in assay [1] was -89.3% (active); in [2], -68.3% (active); in [3] it was -78% (active); in assay [4], -81.7% (active); in assay [5], -60.3% (active); in assay [6] it was -76.5% (active). For the same molecule, the growth in assay [7] is -93.6% (active); in assay [8] it was -72% (active).

In the case of `CC1SC(c2ccc(Cl)cc2)N(CCc2cccs2)C1=O` (stereo unspecified), the growth was -0.245% (active) in assay [1]; 21.7% in [2]; 15.2% in assay [3]; -24.4% (active) in [4]; -48.9% (active) in assay [5]; 1.08% (active) in [6]. Also, the results for the growth in [7] and in assay [8] were -49.4% (active) and -60.5% (active), respectively.

On to `COc1ccc(Cn2c(Br)c3c(c2-c2cc(OC)c(OC)c(OC)c2)CCc2sc(N)nc2-3)cc1`, for which the growth in [1] is 38.1%; in [2], 46%; in assay [3], 41.4%; in assay [4], 7.43% (active); in assay [5] it was -11.4% (active); in assay [6], 19%. Also, the values for the growth in assay [7] and in assay [8] were 40.2% and -10.6% (active), respectively.

`CCN1C(=O)C2(Nc3ccccc3S2)c2cc(C)ccc21` (stereo unspecified): the growth is 111% in assay [1]; 96.2% in assay [2]; 89.7% in assay [3]; 109% in assay [4]; 86.8% in assay [5]; 95.7% in [6]. In addition, the growth in [7] was 113%; in assay [8], 97%.

For `Cc1oc2c(c1C(=O)N1CC[C@@H](N)C1)C(=O)c1c(c(O)c3ccccc3c1O)C2=O`, the growth in assay [1] is 45.3%; in assay [2], 33.5%; in assay [3] it was 31.9%; in assay [4] it was 2.29% (active); in assay [5], 21%; in assay [6] it was 12.4%. Further, the growth in assay [7] was 41%; in assay [8] it was 13.1%.

As to `CCOC(=O)c1c(-c2cc(OC)c(OC)c(OC)c2)csc1N`, the growth in assay [1] is 92.9%; in [2], 99.4%; in assay [3], 80%; in assay [4] it was 104%; in assay [5], 79.6%; in assay [6], 96.9%. Also, the growth is 112% in assay [7] and 90.7% in assay [8].

For the molecule `Clc1ccc(Nc2nc(Nc3ccccc3)nc(Nc3ccc(-c4cc(-c5ccc(Cl)cc5)on4)cc3)n2)cc1`, the growth was 72.2% in assay [1]; 77.6% in [2]; 75.6% in assay [3]; 7.19% (active) in [4]; 26.2% in [5]; 38.9% in assay [6]. For the same molecule, the growth was 53.9% in assay [7] and 69.8% in assay [8].

On to `Brc1ccccc1Nc1ccc2nnc(-c3ccncc3)n2n1`, for which the growth in [1] is 92.3%; in assay [2] it was 95.6%; in assay [3] it was 95.1%; in [4], 104%; in assay [5], -71.2% (active); in assay [6], 101%. The growth in assay [7] was 101%; in assay [8], 103%.

For `CC1(C)CC(=O)C2=C(C1)Nc1cc3c(cc1C2c1ccc(F)cc1)OCO3` (stereo unspecified), the growth in assay [1] was 96%; in assay [2], 94.8%; in assay [3] it was 95.6%; in assay [4], 103%; in assay [5] it was 80.9%; in assay [6], 94.5%. In addition, the growth in assay [7] is 109%; in assay [8], 117%.

On to `Clc1ccccc1Nc1ccc2nnc(-c3ccncc3)n2n1`, for which the growth is 101% in assay [1]; 102% in assay [2]; 112% in assay [3]; 109% in assay [4]; -55.8% (active) in assay [5]; 89.9% in [6]. Further, the growth in assay [7] was 75.7%; in assay [8] it was 106%.

In the case of `CCOC(=O)c1c(Cl)c2c(n1Cc1cc(OC)cc(OC)c1)-c1oncc1CCC2`, the growth is 44.1% in [1]; 55.7% in assay [2]; 39.7% in [3]; 12.8% in assay [4]; 28.9% in assay [5]; 28.1% in [6]. The figures for the growth in assay [7] and in assay [8] were 43% and -51.8% (active), respectively.

As for `O=C(NCc1cccnc1)c1ccc([N+](=O)[O-])o1`, the growth in [1] is -89.1% (active); in assay [2] it was -6.13% (active); in assay [3], -4.75% (active); in [4] it was -64.3% (active); in [5] it was -66.5% (active); in assay [6] it was -10.5% (active). The figures for the growth in assay [7] and in [8] were 4.89% (active) and -77% (active), respectively.

`COC(=O)[C@@H]1CCCN1C(=O)[C@@H]1CCCN1C(=O)[C@@H](Cc1c[nH]c2ccccc12)NC(=S)Nc1cc(C(F)(F)F)cc(C(F)(F)F)c1`: the growth in assay [1] is 74.2%; in assay [2] it was 75.8%; in assay [3], 83.3%; in [4], 51.6%; in assay [5], 73.2%; in assay [6] it was 56.4%. For the same molecule, the growth in assay [7] was 69.8%; in assay [8], 16.8%.

Regarding `O=S(=O)(Nc1ncccn1)c1ccc(Nc2ccc3nnc(-c4ccncc4)n3n2)cc1`, the growth was 99.6% in assay [1]; 112% in assay [2]; 104% in [3]; 96.4% in assay [4]; 113% in [5]; 104% in assay [6]. Besides, the growth in assay [7] is 103%; in assay [8], 107%.

As for `CCCN(CCC)c1ccc(/C=C/c2ccc3cc(OCC)ccc3n2)cc1`, the growth in [1] was 83.8%; in assay [2], 105%; in assay [3], 125%; in assay [4], 95.1%; in [5] it was 76.8%; in [6], 87.4%. Besides, the growth in assay [7] is 91.1%; in assay [8], 112%.

Turning to `O=C1/C(=C/c2ccc(Cl)cc2)N=C(c2ccccc2)N1CCc1cccs1`, the growth in [1] is 61.4%; in assay [2], 82.2%; in assay [3] it was 108%; in assay [4], 23.3%; in assay [5] it was 23%; in assay [6], 30.6%. In addition, the figures for the growth in assay [7] and in assay [8] were 50.9% and 100%, respectively.

Consider `O=C1c2[nH]cc(CN[C@@H]3CCCN3)c2C(=O)c2c1c(O)c1ccccc1c2O`, for which the growth is -53.7% (active) in [1]; -95% (active) in assay [2]; -100% (active) in assay [3]; -92.6% (active) in assay [4]; -85.1% (active) in assay [5]; -93.1% (active) in assay [6]. The growth in [7] was -83.1% (active); in assay [8] it was -79.8% (active).

Regarding `Cc1ccc(S(=O)(=O)c2ccc3[nH]c(=O)[nH]c(=O)c3c2)cc1`, the growth in assay [1] was 102%; in assay [2], 106%; in [3] it was 106%; in [4] it was 114%; in assay [5], 84.9%; in assay [6] it was 80.7%. Further, the growth is 96.5% in assay [7] and 99.3% in assay [8].

`Cc1ccc(-c2nnc(COc3ccc(-c4nnc(N)s4)cc3)o2)cc1`: the growth in [1] is 79.4%; in assay [2] it was 95.9%; in assay [3], 113%; in [4], 93%; in [5] it was 73.9%; in [6] it was 105%. The results for the growth in assay [7] and in [8] were 96.9% and 92.8%, respectively.

Regarding `COC(=O)[C@H]1CCCN1C(=O)[C@H]1CCCN1C(=O)[C@@H](Cc1c[nH]c2ccccc12)NC(=S)Nc1cc(C(F)(F)F)cc(C(F)(F)F)c1`, the growth was 69.2% in assay [1]; 32.8% in assay [2]; 78.6% in assay [3]; 18.6% in assay [4]; 85.7% in assay [5]; 31% in [6]. Further, the growth in [7] was 62.5%; in [8], 38.4%.

For `O=C(NCc1ccco1)C1CCN(S(=O)(=O)c2ccc(Cl)cc2)CC1`, the growth in assay [1] was 77.9%; in assay [2], 108%; in assay [3] it was 92.6%; in assay [4], 63.1%; in [5], 68.7%; in assay [6], 74.9%. For the same molecule, the growth in assay [7] was 82.9%; in assay [8], 101%.

On to `COc1ccc(CSc2nc3cc(OC)c(OC)cc3c(=O)n2-c2ccc(Cl)cc2)cc1`, for which the growth in assay [1] was 102%; in assay [2], 105%; in assay [3], 104%; in assay [4], 103%; in assay [6], 103%; in assay [7], 103%. Moreover, in assay [8], the growth is 104%.

As to `Cc1nc2ccc(Cl)cc2n1C`, the growth was 107% in assay [1]; 108% in [2]; 109% in [4]; 105% in [9]; 90.2% in [5]; 103% in [6]. For the same molecule, the growth in [7] was 101%.

With `CS(=O)(=O)Nc1cccc(C(=O)NCc2ccc(N3CCOCC3)cc2)c1`, the growth in assay [1] is 104%; in assay [2], 112%; in assay [3], 107%; in [4], 109%; in assay [6], 119%; in [7], 101%. In assay [8], the growth was 112%.

As for `N#CC1=C(N)Oc2cc(N)ccc2C1c1ccc(F)cc1` (stereo unspecified), the growth is 81.6% in assay [1]; 82.6% in [2]; 69.6% in [3]; 100% in assay [4]; 54.1% in assay [5]; 74.2% in assay [6]. Further, the growth in [7] is 86.6%; in assay [8] it was 82.9%.

The values are drawn from PubChem BioAssay (NCI).
